Giardia FBPA inh: blocks Giardia fructose-bisphosphate aldolase activity. purified Giardia FBPA. AID 2451. Potency, µM (highest dose often 59.6 µM), for the others: at the top dose activity, negative = inhibition, actives largely listed as inhibitors. A8B2U2. actives 0.71% (n = 290,000); also: potency is read from the fitted curve at half-maximal effect; % is scaled to controls: 0 for no effect and ±100 for the full control effect; nearly all actives have a fitted effect of over 55% in size
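40 nM FBPA preincubated 10 min at RT with compound (up to 57.5 uM final), then substrate plus GAPDH/TPI/NAD/arsenate coupling and diaphorase/resazurin added. Fluorescence read after 20 min at RT, 525/598 nm.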
CHX counter: counter-screen for Shiga toxin inhibitors: cycloheximide protein synthesis inhibition | cell reporter, cycloheximide protein synthesis inhibition counterscreen | max response, % | actives 12% (n = 300,000); in the data active = max response mostly above about 13%, no sharp cut-off; inactive = mostly below about 14%; also: read at 38.3 µM for the half of the compounds with a filed dose; 0% is about no effect
Shiga toxin inh: Shiga toxin inhibition; Vero cells, Shiga toxin protein synthesis inhibition reporter; AID 2315; actives 9.2% (n = 290,000); inhibition, % at 38.7 µM; in the data active = inhibition mostly above about 28%, no sharp cut-off; inactive = mostly below about 43%; also: 0% is about no effect
LmPK inhibitor: blocks Leishmania mexicana pyruvate kinase activity; actives 0.37% (n = 290,000); purified LmPK, Kinase-Glo ATP luminescence, 1 h; Potency, µM (series often up to 57.5 µM), without a hit: top-dose activity change, negative = inhibition, most hits filed as inhibitors; also: potency is read from the fitted curve at half-maximal effect; % is scaled to controls: 0 for no effect and ±100 for the full control effect
Target sequence (Q27686 whole entry, looked up): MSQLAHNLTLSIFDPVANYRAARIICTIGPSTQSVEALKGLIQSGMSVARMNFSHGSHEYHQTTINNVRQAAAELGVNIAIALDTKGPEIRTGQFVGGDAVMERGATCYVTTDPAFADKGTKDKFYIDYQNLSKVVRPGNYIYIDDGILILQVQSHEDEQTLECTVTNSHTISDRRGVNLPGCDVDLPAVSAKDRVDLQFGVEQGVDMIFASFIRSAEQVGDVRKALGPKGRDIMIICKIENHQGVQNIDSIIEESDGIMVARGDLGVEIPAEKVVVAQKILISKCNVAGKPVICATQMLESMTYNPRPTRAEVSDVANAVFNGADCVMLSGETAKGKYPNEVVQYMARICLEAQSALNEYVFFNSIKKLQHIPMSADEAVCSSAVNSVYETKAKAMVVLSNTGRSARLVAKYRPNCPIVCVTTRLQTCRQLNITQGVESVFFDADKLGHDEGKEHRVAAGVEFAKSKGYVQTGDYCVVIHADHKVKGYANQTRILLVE
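Screened at intermediate enzyme activity to detect both inhibitors and activators: LmPK at 0.1 nM, with a 0.5 nM enzyme column as activation reference. PEP 0.5 mM, ADP 0.1 mM; ATP detected by luminescence after 1 h.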
TbPYK inhibitor: inhibitors of Trypanosoma brucei pyruvate kinase | Q57TT1 | actives 0.12% (n = 410,000) | TbPYK enzyme, Kinase-Glo Plus ATP luminescence, 45 min | Potency, µM (doses to about 76.8 µM), for inactives: top-dose activity, negative = inhibition, usual class: inhibitors; also: potency is read from the fitted curve at half-maximal effect; % is scaled to controls: 0 for no effect and ±100 for the full control effect; nearly all actives have a fitted effect of over 50% in size
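Luminescent Kinase-Glo Plus end-point after 45 min room-temperature reaction of T. brucei pyruvate kinase started with 130 uM ADP (final). Buffer TEA 50 mM pH 7.2 with KCl, MgCl2, BSA, Tween-20; titration-based qHTS with fitted concentration-effect curves.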
Sm TGR block: S. mansoni TGR enzyme inhibition | Q962Y6 | purified TGR, DTNB reduction, TNB absorbance 405 nm | Potency, µM (highest dose often 114 µM), without a hit: at the highest dose activity change, negative = inhibition, hits mostly inhibitors | actives 3% (n = 360,000); also: potency is read from the fitted curve at half-maximal effect; % is scaled to controls: 0 for no effect and ±100 for the full control effect; nearly all actives have a fitted effect of over 60% in size
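First, TGR (20 nM dispensed) and NADPH were mixed with compound. Second, a 15 min room-temperature incubation followed. Third, further NADPH and then DTNB were added to start the reaction. Finally, TNB absorbance was monitored kinetically.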
Active calls of the source: *; i = inactive; ? = inconclusive; · = no result shown; [ ] = remark or other dose. The entries come from a sample that favours hits as a whole. Unless noted, calls follow the shape of the dose curve; as a rule, active = well fitted curve in the direction sought with a large enough effect; inconclusive = small, poorly fitted or top-dose-only effect, or another doubt; inactive = no such curve, though single readings can be large; an effect the other way counts as inactive or inconclusive.

SMILES	Giardia FBPA inh	CHX counter	Shiga toxin inh	LmPK inhibitor	TbPYK inhibitor	Sm TGR block
c1coc(-c2ccnc(-n3cccc3)n2)c1	5%	46*	19	0%	3%	-5%
CCOC(=O)NC(=O)/C(C#N)=N/Nc1ccc(F)cc1	-16%	4	12	0%	-3%	-12%
O=C(CN1c2ccc(Br)cc2-c2ccccc2S1(=O)=O)N1CCCCC1	·	·	·	·	-3%	6%
CCOc1ccc(N2C(=O)CC(N3CCN(c4ccc([N+](=O)[O-])cc4)CC3)C2=O)cc1 (configuration not stated)	-2%	1	-2	0%	-5%	10µM*
Cc1ccc(S(=O)(=O)Cc2ccc(C(=O)N3CCN(Cc4ccccc4)CC3)o2)cc1	11%	-2	-10	2%	·	35µM*
CCOc1ccccc1N/C(=C(/C(Cl)=C(Cl)Cl)[N+](=O)[O-])n1cncn1	?	-2	4	3%	3%	6.3µM*
COc1ccc(OCc2cc(C(=O)N3CCOCC3)no2)c(Cl)c1	3%	43*	91*	0%	2%	-10%
Fc1ccc(-n2c(-c3ccc4c(c3)OCO4)n[nH]c2=S)cc1Cl	9%	11*	13	14µM*	4µM*	-7%
Fc1cc(Br)ccc1Nc1nc2ccccc2n2nnnc12	1%	27*	42*	3%	-5%	7%
COCCCNC(=O)c1c(-c2ccccc2)c(-c2ccccc2)nn(C)c1=O	·	·	·	·	2%	0%
CN1CCCN(Cc2nc(-c3cccc(C(F)(F)F)c3)no2)CC1	-24%	16*	5	5%	8%	25µM*
COc1cccc(NC(=O)Cc2ccc(NC(=O)N3CCCCc4ccccc43)cc2)c1	·	·	·	·	1%	5%
O=C(NCc1ccco1)c1scc2c1OCCO2	-1%	7	-9	11%	-12%	35µM*
CCN(C(=O)Cn1nc(Cc2cccnc2)c2ccccc2c1=O)c1ccccc1F	·	·	·	·	-4%	4%
COc1cccc(NC(=O)C2CCCN2C(=O)NC2CCCCC2)c1 (configuration not stated)	·	-3	-5	-13%	-3%	17%
O=C(CNC(=O)c1ccccc1)OCc1ccc([N+](=O)[O-])cc1	15%	2	9	2%	-7%	6%
O=C(OCC(COC(=O)c1cccnc1)(COC(=O)c1cccnc1)COC(=O)c1cccnc1)c1cccnc1	·	·	·	·	2%	·
Cc1ccc(C(=O)NCc2ccc(Cl)cc2)cc1S(=O)(=O)N1CCCCC1	·	·	·	·	-1%	-5%
O=C(C1=C[C@@H](c2csc3ccccc23)C[C@@H](OCc2ccc(CO)cc2)O1)N1CCN(Cc2ccc3c(c2)OCO3)CC1	-7%	-2	2	0%	0%	-8%
O=C(CN1CCN(C(=O)c2ccccc2)CC1)Nc1cccc(S(=O)(=O)N2CCCC2)c1	·	·	·	·	2%	-9%
CC(=O)NC1CC2CCCC(C1)N2C(=O)Nc1cccc(C(C)=O)c1 (configuration not stated)	·	·	·	·	3%	·
Cc1nc2cc(NC(=O)Nc3ccc(N4CCOCC4)cc3)ccc2n1C	-5%	0	-6	6%	-21%	5%
CCc1ccccc1N/N=C(/C)c1c(O)cc(C)oc1=O	-11%	1	-6	2%	-4%	?
COc1ccc(-c2nn(-c3ccccc3)cc2/C=N/n2cnnc2)cc1OC	1%	-3	-2	3%	-1%	-1%
CCC1C/C(=C\c2cccnc2)C(=O)/C(=C/c2cccnc2)C1 (configuration not stated)	2%	38*	-3	4%	8%	?
SMILES	Giardia FBPA inh	CHX counter	Shiga toxin inh	LmPK inhibitor	TbPYK inhibitor	Sm TGR block
O=C(Nc1ccc(N2CCCCC2)cc1)c1ccccn1	-2%	-8	-21	7.9µM*	?	-2%
CCOc1ccc(C(=O)COC(=O)c2cccc(-n3cnnn3)c2)cc1	·	56*	51*	0%	0%	6%
O=C(CSc1ccc2nnc(-c3ccccn3)n2n1)Nc1ccccc1F	·	8	8	2%	-12%	-20%
N#C/C(=C\c1ccc(-c2ccc(C(=O)O)cc2)o1)C(=O)Nc1ccc(F)cc1	-22%	-3	21	-1%	-12%	-7%
CCCCc1ccc(NC(=O)c2ccc(N(C)S(C)(=O)=O)cc2)cc1	0%	-1	-13	-3%	-1%	4%
CC(C)c1ccc(N(CC(=O)NCCSC(C)(C)C)S(C)(=O)=O)cc1	3%	31*	24	7%	·	-6%
CCCCC(=O)Nc1ccc(Cl)cn1	2%	14	35	1%	-4%	-26%
N#C/C(=C\c1cccs1)C(=O)Nc1nccs1	-9%	27*	65*	?	?	-7%
COC(=O)[C@]12CCCCC=C1N(Cc1ccc(Cl)cc1Cl)C(=O)[C@H](CC(=O)NCc1ccc(OC)c(OC)c1)C2	·	·	·	·	4%	·
NS(=O)(=O)c1ccc(NC2=CC(c3ccc([N+](=O)[O-])cc3)N(c3ccc(S(N)(=O)=O)cc3)C2=O)cc1 (configuration not stated)	-20%	-2	1	-4%	-1%	18µM*
O=c1oc2cc(Br)ccc2n1CSC1=NCCS1	-9%	34*	100*	5%	-8%	6%
Cc1ccc(-n2nnnc2Sc2ccc(S(=O)(=O)NCCN(C)C)cc2[N+](=O)[O-])cc1	0%	15	19	3%	-18%	25µM*
COC(=O)C(C)n1cnc2c(nnn2-c2ccccc2)c1=O (configuration not stated)	16%	-3	16	-2%	-4%	0%
O=C1c2ccccc2C(Nc2cccc(C(F)(F)F)c2)N1Cc1ccco1 (configuration not stated)	1%	1	-6	2%	3%	0%
O=C(NN=C1C2CC3CC1CC(Cl)(C3)C2)c1ccccn1	?	14*	43	1%	1%	10%
COc1ccc(N2C(=O)CC(N3CCN(c4ccc(Cl)cc4)CC3)C2=O)cc1 (configuration not stated)	1%	1	·	47%	-3%	45µM*
CS(=O)(=O)c1ccc(C(=O)OCc2nnc(-c3ccccc3)o2)cc1[N+](=O)[O-]	-1%	25*	21	2%	5%	1.4µM*
CC(=O)NNc1nc(-c2ccc(C)cc2)cs1	-6%	23*	71*	-8%	2%	?
CC(=O)Nc1ccc(-c2cc3ccccc3o2)cc1	9%	43*	105*	1%	-1%	-1%
Nc1c(Cl)cc(C2=NCCn3c2c2ccc([N+](=O)[O-])cc2[n+]3[O-])cc1Cl	·	·	·	·	-11%	40µM*
Cc1ccc(NC(=O)Nc2cccc(Cl)c2)c(C(=O)O)c1	?	24*	56	1%	-17%	·
COc1ccc(-c2nc(C#N)c(NCc3cccnc3)o2)cc1OC	5%	-3	-12	1%	-6%	3%
Cc1ccc(C)n1-n1cnc2sc3c(c2c1=O)CCC3	3%	-4	-2	2%	1%	-29%
CCOC(=O)CCN1C(=O)[C@H]2[C@H]3[C@H](O)[C@H](O)C/C(=N/OCC(C)C)[C@H]3CC[C@@H]2C1=O	0%[12.9 µM]	·	·	·	·	·
O=P(C(=Nc1ccc(Cl)cc1)N1CCOCC1)(N1CCOCC1)N1CCOCC1	5%	-3	17	-5%	-17%	1%

Screening data (PubChem BioAssay)
